# Assay results taken from PubChem BioAssay.
# Active and inactive are the calls of the source.
# Tests used:
# [1] = E. coli DRC41 culture turbidity changes, primary screen, E. coli filamentation inducer project, strain DRC41, OD650, 48 h (AID 1152);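 also: E. coli MC1000 strain DRC41 lacking acrAB efflux pump and sulA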; conditions: E. coli DRC41 (acrAB sulA), higher = more signal, called active from +8 up or from −8 down
# [2] = small-molecule binders of probe aLefty1, primary screen, biochemical, small-molecule microarray, 635/667 nm fluorescence (AID 1153); conditions: higher = more signal;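 also: score merges spot fluorescence with signal-to-noise ratio from the scanned slide images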
# [3] = PSAC antagonists in infected red cells, primary screen, cell-based, P. falciparum Indochina, OD700, 1 h (AID 1154); conditions: P. falciparum Indochina infected RBC osmotic lysis, higher = more signal, called active from +8 up or from −8 down
# [4] = PSAC antagonists in infected red cells, primary screen, cell-based, P. falciparum Indochina, OD700, 2 h (AID 1155);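 also: lysis reports solute entry through the parasite surface anion channel PSAC; channel blockers reduce lysis of infected cells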; conditions: P. falciparum Indochina infected erythrocytes, osmotic lysis OD700; higher = more signal, called active from +8 up or from −8 down
# [5] = osmotic lysis modulators in infected erythrocytes, primary screen, PSAC antagonist project, cell-based, P. falciparum Indochina, OD700, 3 h (AID 1156); conditions: higher = more signal, called active from +8 up or from −8 down
# [6] = PSAC antagonists in infected red cells, primary screen, cell-based, P. falciparum Indochina, OD700, 18 h (AID 1157); conditions: P. falciparum Indochina infected erythrocytes, osmotic lysis OD700, 18 h; higher = more signal, called active from +8 up or from −8 down
# [7] = modulators of S6 phosphorylation in cells, primary screen, cell-based, A549, cytoblot, luminescence, serum-stimulated (AID 1158); conditions: A549 phospho-S6 cytoblot, 5 h, higher = more signal;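 also: serum-stimulated A549 lung adenocarcinoma cells; signal is phosphorylated S6 detected by cytoblot immunostaining with HRP secondary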
# [8] = molecular target: NADPH oxidase 2 (Homo sapiens) (UniProt P04839); experiment: NOX2-dependent H2O2 signal modulators, primary screen, NOX inhibitor project, cell-based, HEK293-NOX2, PMA-stimulated, Amplex Red fluorescence (AID 1159); conditions: 45 min, higher = more signal, called active from +8 up or from −8 down; also: test concentration not given here
# [9] = molecular target: NADPH oxidase 4 (Homo sapiens) (UniProt Q9NPH5); experiment: NOX4-dependent H2O2 signal modulators, primary screen, NOX inhibitor project, cell-based, HEK293-NOX4, tetracycline-induced, Amplex Red fluorescence (AID 1160); conditions: 45 min, higher = more signal, called active from +8 up or from −8 down
# [10] = molecular target: NADPH oxidase 5 (Homo sapiens) (UniProt Q96PH1); experiment: NOX5-dependent H2O2 signal modulators, primary screen, NOX inhibitor project, cell-based, HEK293-NOX5, Amplex Red fluorescence (AID 1161); conditions: HEK293-NOX5, ionomycin, 45 min, higher = more signal
# Chain of NADPH oxidase 5 (Homo sapiens) (Q96PH1 whole entry, looked up): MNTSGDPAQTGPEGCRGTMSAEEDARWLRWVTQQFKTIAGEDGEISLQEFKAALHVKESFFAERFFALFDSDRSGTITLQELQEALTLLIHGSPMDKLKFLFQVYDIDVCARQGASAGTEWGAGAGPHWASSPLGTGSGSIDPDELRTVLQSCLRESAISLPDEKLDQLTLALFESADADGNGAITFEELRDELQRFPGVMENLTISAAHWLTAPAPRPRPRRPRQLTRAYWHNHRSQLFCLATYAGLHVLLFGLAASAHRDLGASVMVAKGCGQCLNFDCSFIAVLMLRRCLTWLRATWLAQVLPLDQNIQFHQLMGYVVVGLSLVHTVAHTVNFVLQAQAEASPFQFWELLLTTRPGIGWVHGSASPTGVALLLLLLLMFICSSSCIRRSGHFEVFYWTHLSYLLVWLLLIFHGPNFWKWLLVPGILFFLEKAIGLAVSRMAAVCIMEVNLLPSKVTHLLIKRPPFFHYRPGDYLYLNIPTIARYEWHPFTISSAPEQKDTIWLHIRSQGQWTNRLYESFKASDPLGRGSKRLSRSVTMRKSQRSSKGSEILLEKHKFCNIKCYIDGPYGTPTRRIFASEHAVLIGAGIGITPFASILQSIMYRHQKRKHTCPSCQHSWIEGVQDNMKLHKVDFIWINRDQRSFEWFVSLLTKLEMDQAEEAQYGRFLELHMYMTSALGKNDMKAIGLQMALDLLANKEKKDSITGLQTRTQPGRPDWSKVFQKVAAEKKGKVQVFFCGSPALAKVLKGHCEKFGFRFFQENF
# Chain of NADPH oxidase 4 (Homo sapiens) (Q9NPH5 whole entry, looked up): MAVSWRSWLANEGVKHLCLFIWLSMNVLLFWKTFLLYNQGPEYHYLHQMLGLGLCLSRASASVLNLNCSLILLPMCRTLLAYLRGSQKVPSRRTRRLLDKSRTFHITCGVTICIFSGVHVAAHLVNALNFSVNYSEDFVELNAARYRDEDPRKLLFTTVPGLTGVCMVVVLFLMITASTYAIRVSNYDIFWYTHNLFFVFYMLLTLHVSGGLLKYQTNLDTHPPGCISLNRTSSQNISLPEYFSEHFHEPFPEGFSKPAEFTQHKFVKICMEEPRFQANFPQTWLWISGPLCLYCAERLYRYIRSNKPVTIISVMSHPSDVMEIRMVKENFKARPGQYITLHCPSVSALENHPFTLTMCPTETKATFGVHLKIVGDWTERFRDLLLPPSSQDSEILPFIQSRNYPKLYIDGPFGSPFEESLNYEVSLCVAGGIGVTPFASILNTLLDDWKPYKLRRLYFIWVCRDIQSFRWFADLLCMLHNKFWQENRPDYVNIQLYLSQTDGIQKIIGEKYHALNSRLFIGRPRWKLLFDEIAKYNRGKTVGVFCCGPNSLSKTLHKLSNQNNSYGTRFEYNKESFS
# Chain of NADPH oxidase 2 (Homo sapiens) (P04839 whole entry, looked up): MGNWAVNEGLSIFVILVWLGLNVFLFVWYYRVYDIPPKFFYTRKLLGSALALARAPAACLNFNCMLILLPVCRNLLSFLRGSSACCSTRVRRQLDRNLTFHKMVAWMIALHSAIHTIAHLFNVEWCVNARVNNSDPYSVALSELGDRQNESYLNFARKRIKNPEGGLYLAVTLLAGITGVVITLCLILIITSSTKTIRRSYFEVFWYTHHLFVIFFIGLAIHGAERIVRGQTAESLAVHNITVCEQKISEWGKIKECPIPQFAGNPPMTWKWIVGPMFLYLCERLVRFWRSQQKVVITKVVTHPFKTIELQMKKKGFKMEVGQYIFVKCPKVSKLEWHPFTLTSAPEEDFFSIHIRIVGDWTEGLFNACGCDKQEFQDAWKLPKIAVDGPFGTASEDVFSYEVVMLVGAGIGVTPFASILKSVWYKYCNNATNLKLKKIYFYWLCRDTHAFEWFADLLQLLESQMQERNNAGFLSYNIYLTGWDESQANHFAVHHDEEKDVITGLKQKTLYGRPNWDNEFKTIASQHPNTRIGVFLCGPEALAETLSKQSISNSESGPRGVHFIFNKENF
Compound,z-score [1],composite z-score [2],z-score [3],z-score [4],z-score [5],z-score [6],z-score [7],z-score [8],z-score [9],z-score [10]
CN1C(=O)C2C=CC(C(O)C(C)(C)C)N(Nc3ccccc3)C2C1=O (stereo not given),-1.06 (inactive),-0.0838,0.931 (inactive),1.05 (inactive),0.156 (inactive),1.12 (inactive),-1.04,-1.09 (inactive),-3.48 (inactive),-1.54
O[C@@H](Cc1ccccc1)[C@@H](/C=C/c1ccccc1)NCc1ccccc1Br,0.955 (inactive),0.0927,1.18 (inactive),0.411 (inactive),1.35 (inactive),0.205 (inactive),0.747,-0.175 (inactive),0.272 (inactive),-0.921
C=C(CCCC)C(=O)CC[C@H](OC(C)=O)c1ccc(CO)o1,0.33 (inactive),0.929,2.26 (inactive),-0.43 (inactive),0.25 (inactive),-1.8 (inactive),0.612,0.184 (inactive),0.209 (inactive),-1.32
C=CCN1Cc2ccccc2C[C@@]2(COC(c3ccc(OCCCO)cc3)=N2)C1=O,0.754 (inactive),0.121,22.7 (active),5.46 (inactive),5.11 (inactive),0.985 (inactive),-0.14,-5.73 (inactive),-1.35 (inactive),-3.28
C=CCC(OC(C)=O)[C@@H]1[C@@H](N(Cc2ccc(-c3ccccc3)cc2)C(=O)c2ccc(C)cc2)c2cc(OCCCO)ccc2N1C(=O)Cc1ccc(OC)cc1 (stereo not given in full),2.25 (inactive),-0.0937,0.398 (inactive),-1.46 (inactive),-0.774 (inactive),-1.43 (inactive),1.52,-0.137 (inactive),1.01 (inactive),2.57
COc1ccc(C(=O)Nc2cccc(CN3C(=O)[C@@]4(O[C@@H](CCn5cc([C@H](O)c6ccccc6)nn5)[C@H]([Si](C)(C)c5ccc(OC)cc5)[C@H]4C)c4ccccc43)c2)cc1,-0.677 (inactive),0.379,4.91 (inactive),0.715 (inactive),0.618 (inactive),1.04 (inactive),0.858,-0.492 (inactive),0.663 (inactive),2.23
C=C[C@H](OC)[C@@H](OC(=O)Nc1ccc(SC)cc1)c1ccc(OCCO)cc1,-0.356 (inactive),-0.101,26 (active),15.7 (active),2.51 (inactive),1.82 (inactive),0.306,0.228 (inactive),0.103 (inactive),0.99
C=C(CCCC)/C(=C/C[C@@H](OC(=O)c1ccncc1)c1ccc(CO)o1)c1cc(C(=O)OC)ccc1OC,0.722 (inactive),0.0263,8.99 (active),1.07 (inactive),2.84 (inactive),0.454 (inactive),0.739,-0.268 (inactive),-1.08 (inactive),-1.52
Cc1ccc(S[C@]2(C(=O)NCC(C)C)CC(=O)N(Cc3ccccc3)[C@@H]2c2ccc(CO)cc2)cc1,-0.747 (inactive),0.171,2.36 (inactive),0.522 (inactive),-0.111 (inactive),0.451 (inactive),0.138,-0.336 (inactive),0.361 (inactive),0.499
O=C(NCC(O)CO)[C@]1(CCS(=O)(=O)c2ccccc2)N=C(c2ccc(OCCCO)cc2)O[C@@H]1c1ccccc1 (stereo not given in full),-0.374 (inactive),0.0371,25.6 (active),6.78 (inactive),1.61 (inactive),0.987 (inactive),-0.516,1.4 (inactive),0.762 (inactive),-0.186
[N-]=[N+]=Nc1ccccc1[C@@H]1OC(c2ccc(OCCCO)cc2)=N[C@]1(CCS(=O)(=O)c1ccccc1)C(=O)O,0.604 (inactive),0.568,28.8 (active),24.4 (active),0.971 (inactive),4.63 (inactive),-0.067,-2.5 (inactive),-0.0168 (inactive),0.778
C=C(C)[C@@H]1CC=C(C(O)C2C=CC3C(=O)N(Cc4ccccc4)C(=O)C3N2n2cnnc2)CC1 (stereo not given in full),-1.05 (inactive),0.298,1.48 (inactive),-0.289 (inactive),1.28 (inactive),-1.38 (inactive),1.65,-3.5 (inactive),-2.39 (inactive),-3.6
C=C(COC)C(=O)CC[C@H](OC(=O)c1cccnc1)c1ccccc1OCCO,0.0928 (inactive),0.473,8.77 (active),0.805 (inactive),0.0448 (inactive),0.307 (inactive),-0.283,-2.86 (inactive),0.0432 (inactive),-1.26
CN1C(=O)C2C(C1=O)C1C=C(c3ccc(CO)cc3)C2C(C2CC2)N1Cc1cc2c(cc1Br)OCO2 (stereo not given),-0.515 (inactive),0.464,19.5 (active),3.1 (inactive),1.2 (inactive),-0.898 (inactive),1.05,-1.18 (inactive),-1.04 (inactive),-0.488
CCCNC(=O)[C@@]1(C)c2ccccc2C(=O)N(Cc2cc(C(F)(F)F)cc(C(F)(F)F)c2)[C@H]1c1ccc(CO)cc1,-0.253 (inactive),-0.0711,4.6 (inactive),-0.305 (inactive),1.97 (inactive),-0.754 (inactive),1.49,-1.98 (inactive),-3.17 (inactive),-3.73
CCCNC(=O)[C@@]1(C)c2ccccc2C(=O)N(Cc2cc(F)cc(C(F)(F)F)c2)[C@H]1c1ccc(CO)cc1,0.119 (inactive),-0.252,7.04 (inactive),0.576 (inactive),1.03 (inactive),0.644 (inactive),0.324,-1.29 (inactive),-1.51 (inactive),-2.07
CO[C@H]1O[C@H](CO)[C@@H](OC(=O)Nc2cccc(F)c2)[C@H](OC(=O)Nc2ccccc2-c2ccccc2)[C@@H]1OC(=O)Nc1ccccc1-c1ccccc1,0.538 (inactive),0.257,3.1 (inactive),2.23 (inactive),0.346 (inactive),1.68 (inactive),0.0437,-2.45 (inactive),-0.551 (inactive),-0.608
C=CCOC(=O)[C@H]1[C@@H]2C(=O)O[C@@H](c3ccccc3)[C@@H](c3ccccc3)N2[C@@H](c2ccc(OCCOC(=O)[C@H]3C[C@H]4C(=O)N[C@@H](CCCC[N+](C)(C)C)C(=O)N4[C@H]3c3ccc(O)cc3)cc2)[C@]12C(=O)Nc1ccccc12,0.0787 (inactive),0.206,-2.12 (inactive),-1.12 (inactive),0.857 (inactive),-1.95 (inactive),-0.327,2.39 (inactive),0.928 (inactive),0.96
O=C1C2C=CC(C(O)c3ccc(B(O)O)cc3)N(Nc3ccc([N+](=O)[O-])cc3)C2C(=O)N1c1ccccc1 (stereo not given),-1.07 (inactive),0.363,2.01 (inactive),1.21 (inactive),0.136 (inactive),0.606 (inactive),-0.537,-1.73 (inactive),-0.374 (inactive),-3.79
C=CC[C@@]1(C(=O)NCCN2CCOCC2)N=C(c2ccc(OCCCO)cc2)O[C@@H]1c1ccccc1CN=[N+]=[N-],-0.121 (inactive),0.0193,24.4 (active),13.4 (active),2.29 (inactive),0.203 (inactive),1.15,-0.842 (inactive),0.908 (inactive),-0.701
CCCCCCCCCCC(O)C1C=CC2C(=O)N(c3ccccc3)C(=O)C2N1Nc1ccc([N+](=O)[O-])cc1 (stereo not given),-1.14 (inactive),0.315,5.24 (inactive),2.56 (inactive),-1.8 (inactive),2.11 (inactive),-0.235,0.309 (inactive),-0.243 (inactive),0.627
[N-]=[N+]=Nc1ccccc1[C@H]1OC(c2ccc(OCCCO)cc2)=N[C@@]1(CCS(=O)(=O)c1ccccc1)C(=O)N1CCOCC1,0.399 (inactive),1.48,31 (active),23.6 (active),1.88 (inactive),4.6 (inactive),0.211,0.404 (inactive),1.56 (inactive),1.36
[N-]=[N+]=NCc1ccccc1C[C@]1(C(=O)N2CCOCC2)N=C(c2ccc(OCCCO)cc2)O[C@H]1c1ccccc1,1.07 (inactive),0.208,29.4 (active),24.2 (active),0.785 (inactive),1.5 (inactive),1.57,-1.95 (inactive),-0.399 (inactive),-1.32
O=S(=O)(NCCCO)c1ccc(Br)cc1,0.949 (inactive),0.103,0.168 (inactive),-0.852 (inactive),-1.21 (inactive),-1.71 (inactive),0.679,-1.2 (inactive),-0.0431 (inactive),0.102
COc1ccc([Si](C)(C)[C@@H]2[C@@H](CCO)O[C@]3(C(=O)N(Cc4ccccc4)c4ccc(N(C=O)c5ccccc5)cc43)[C@H]2C)cc1,0.601 (inactive),0.0355,2.8 (inactive),2.37 (inactive),1.09 (inactive),1.87 (inactive),0.418,0.337 (inactive),1.06 (inactive),2.49
O=C1C2C=CC(C(O)c3ccc(Br)cc3)N(n3cnnc3)C2C(=O)N1Cc1ccccc1 (stereo not given),-2.21 (inactive),0.152,0.922 (inactive),1.16 (inactive),0.107 (inactive),0.756 (inactive),-0.738,0.101 (inactive),2.59 (inactive),0.964
